CD40 NFkB inh: inhibitors of CD40-induced NF-kB signaling, primary screen, BL2 cells, luciferase reporter, single point | CD40L-induced, 4 h | hit rate 0.94% among 83,000 | inhibition, % at 10 µM;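 active = mean inhibition of at least 50% with a set share of replicates also reaching that level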;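 also: 0% = neutral control wells and 100% = IKK inhibitor VII at 50 µM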
The depositor's hits bear a star; [ ] = remark or other dose. The full list was thinned out, with hits kept by preference.

SMILES	CD40 NFkB inh
CC1(c2ccc(OC(F)F)cc2)NC(=O)N(CC(=O)Nc2cccnc2Cl)C1=O (centres undefined)	-4.1
O=C(c1cccc(F)c1)N1C[C@H]2[C@@H](c3ccccc31)[C@@H](CO)N2C(=O)c1cccc(F)c1	-3.3
C[C@H]1CN([C@@H](C)CO)C(=O)c2ccccc2-c2ccccc2CO[C@H]1CN(C)Cc1ccc(C(F)(F)F)cc1	31.9
c1ccc(-c2cccc(-c3ccccn3)n2)nc1	9.5
CNC[C@H]1Oc2ccc(NC(=O)NC(C)C)cc2CC(=O)N(C)C[C@H]1C	0.3
COc1ccc(C#Cc2ccc3c(c2)[C@H]2[C@H](CCN2C(=O)c2ccccc2F)[C@H](CO)N3C)cc1	-24.1[25 µM]
N#C[C@@H]1[C@H](c2ccc(C#CC3CCCCC3)cc2)[C@H](CO)N1C(=O)Nc1ccc(F)cc1	84.2*[25 µM]
CCCCC[C@H](O)/C=C/[C@@H]1[C@@H](C/C=C\CCCC(=O)O)[C@@H](O)C[C@H]1O	-2.8
CN(C)C(=O)c1cccc(-c2cnc3c(NC=O)cc(-c4cccc(C(F)(F)F)c4)cn23)c1	65.4*
Cc1ncn(-c2ccc(C(=O)Oc3ccccc3)cn2)n1	37.7*
Cc1cc(NCCCN2CCOCC2)n2c(nc3ccccc32)c1C#N	-15.2
O=C(Nc1cccc(F)c1)N1[C@@H]2CNC[C@H]1C2c1ccc(-c2cccnc2)cc1 (some centres undefined)	-5.7
COc1ccc(Cl)c2sc(N(CCN(C)C)C(=O)CCS(=O)(=O)c3ccc(C)cc3)nc12	11.6
C[C@H]1CN([C@@H](C)CO)C(=O)c2ccccc2-c2ccccc2CO[C@@H]1CN(C)C(=O)c1cc(Cl)cc(Cl)c1	14.9[25 µM]
N#C[C@H]1[C@@H](c2ccccc2-c2ccc(F)cc2)[C@H](CO)N1C(=O)Cc1ccccc1	-5.1[25 µM]
O=C(CCN1CCC(c2ccccc2)C1)c1ccc2c(c1)OCCO2 (centres undefined)	45.0*
Cc1c(C(=O)OCC(=O)NC(=O)NC2CCCCC2)cccc1[N+](=O)[O-]	0.1
COc1ccc(-c2ccc([C@H]3[C@@H](C#N)N(C(=O)c4cccc(F)c4)[C@H]3CO)cc2)cc1	57.4*[25 µM]
O=C(Nc1cc(F)ccc1F)N[C@@H]1CC[C@H](CCn2cc(C3CCCCC3)nn2)O[C@@H]1CO	11.5[25 µM]
CO[C@@H](C(=O)N(C)C[C@@H]1OCc2ccccc2-c2ccccc2C(=O)N([C@H](C)CO)C[C@@H]1C)c1ccccc1	-15.0[25 µM]
CC(OC(=O)c1ccccn1)C(=O)Nc1ccc2c(c1)OCCO2 (centres undefined)	-1.0
C[C@@H]1CCCCO[C@@H](CN(C)Cc2ccc(Cl)c(Cl)c2)[C@@H](C)CN([C@H](C)CO)C(=O)c2cc(NS(=O)(=O)c3cccs3)ccc2O1	29.9[25 µM]
O=C(Nc1ccccc1)N1C[C@@H]2[C@H](c3ccccc31)[C@@H](CO)N2C(=O)c1ccccc1F	-13.5
CC(=O)[C@H]1CCC2C3CC=C4C[C@@H](O)CC[C@]4(C)C3CC[C@@]21C (some centres undefined)	4.2
CCOC(=O)C1CCN(C2CCN(Cc3nc(-c4ccccc4)no3)CC2)CC1	3.7
SMILES	CD40 NFkB inh
O=C(Nc1ccc(N2CCOCC2)cc1)c1cn2ccccc2n1	57.1*
O=C(NCc1ccccn1)C1CCN(S(=O)(=O)c2ccccc2)CC1	8.5
CC(=O)N1[C@@H]2Cn3c(ccc(C4=CCCC4)c3=O)[C@H]1[C@@H](C(=O)NC1CCCCC1)[C@@H]2CO	0.8
CC(=O)N1CCC(N(CCN2CCOCC2)C(=O)Nc2ccc(Cl)c(Cl)c2)CC1	-0.9
O=C1N[C@@H](c2ccccc2)COCc2cn(nn2)CC[C@H]1Cc1cccc(Cl)c1	-2.0[25 µM]
CC(C)(O)C#Cc1ccc([C@H]2[C@@H](CO)N3CCCCN(S(C)(=O)=O)C[C@H]23)cc1	-1.6[25 µM]
COc1cccc(CNC(=O)[C@@H]2N[C@@H]3c4ccc(/C=C/c5ccccc5)c(=O)n4C[C@@H]3[C@H]2CO)c1	-4.0[25 µM]
CC(=O)Nc1cc(-c2cccc(C(=O)N(C)C)c2)cn2c(-c3ccccc3)cnc12	1.5
CCc1cnc(N2[C@H](C#N)[C@H](c3ccc(C#CCC4CCCC4)cc3)[C@H]2CO)s1	4.8[25 µM]
c1ccc2[nH]c(-c3cscn3)nc2c1	-58.4
O=C(C[C@@H]1C[C@@H]2c3cc(NC(=O)Nc4ccc(F)cc4)ccc3O[C@@H]2[C@@H](CO)O1)NC1CCCC1	3.0
O=C(C1CCOCC1)N1CC(=O)N2[C@@H](CO)[C@@H](c3ccc(C#CCc4ccccc4)cc3)[C@@H]2C1	5.3[25 µM]
COc1ccc(-c2ccc([C@@H]3[C@H](C#N)N(C(=O)NC4CCCCC4)[C@H]3CO)cc2)cc1	-17.8
C[C@@H]1CN([C@@H](C)CO)C(=O)c2c(c3ccccc3n2C)-c2ccccc2CO[C@H]1CN(C)C(=O)Nc1cccc(Cl)c1Cl	41.3[25 µM]
COc1ccc(-c2ccc([C@@H]3[C@@H](CO)N(C(=O)c4cccc(F)c4)[C@H]3C#N)cc2)cc1	-17.7[25 µM]
CC(C)(C)NCC(=Cc1ccccc1)C(=O)c1ccccc1	51.7*
C[C@H]1CN(C)C(=O)c2cccc(N(C)C)c2O[C@H]1CN(C)C(=O)OC(C)(C)C	7.1
COC(=O)C[C@H]1C[C@H]2c3cc(NC(=O)c4ccc5c(c4)OCO5)ccc3O[C@H]2[C@H](CO)O1	-9.3[25 µM]
CN1c2ccc(-c3cccc(F)c3)cc2[C@@H]2[C@@H](CCN2C(=O)C2CCC2)[C@H]1CO	-18.9[25 µM]
CCCNC(=O)N1[C@@H](C#N)[C@@H](c2ccc(C3=CCCCC3)cc2)[C@@H]1CO	22.4[25 µM]
COc1ccc(CN2[C@@H]3CN(C(=O)c4ccccc4)c4ccccc4[C@@H]3[C@@H]2CO)cc1	5.3
COc1ccc(-c2ccc3c(c2)[C@@H]2[C@@H](CCN2C(=O)C2CC2)[C@H](CO)N3C)cc1	40.1
CCOC(=O)c1cc(-c2cccs2)[nH]n1	-11.0
C[C@@H]1CC(=O)N[C@@H](c2ccccc2)C/C=C\C[C@H](c2ccc3c(c2)OCO3)NC1=O	-6.2[25 µM]
O=C1/C(=C\c2ccc(Cl)c(Cl)c2)CN(C(=O)CCN2CCOCC2)C/C1=C/c1ccc(Cl)c(Cl)c1	74.2*
SMILES	CD40 NFkB inh
C[C@@H]1CN([C@H](C)CO)C(=O)Cc2cc(NS(=O)(=O)c3ccc(F)cc3)ccc2O[C@H]1CN(C)Cc1ccc(C(F)(F)F)cc1	55.7*
Cc1ccc(CN(C)C[C@@H]2OCc3cn(nn3)CCCC(=O)N([C@H](C)CO)C[C@@H]2C)cc1	-2.6
COc1cn(-c2ccccc2)nc1C(=O)Nc1ccccc1	-76.3
C[C@H]1CN([C@@H](C)CO)C(=O)c2ccccc2-c2ccccc2CO[C@H]1CN(C)Cc1cccc(F)c1	7.4
O=C(C[C@H]1C[C@H]2c3cc(NC(=O)C4CCOCC4)ccc3O[C@H]2[C@H](CO)O1)NCCN1CCCCC1	-1.5[25 µM]
COc1cc2c(cc1OC)C(=O)C(Br)CC2 (centres undefined)	99.6*
C[C@H]1CC(=O)NCC/C=C\C[C@H](c2cccc(Cl)c2)NC1=O	-5.3[25 µM]
COc1ccc(S(=O)(=O)N2CC3(CN(Cc4ccccc4OC)[C@H](CO)c4[nH]c5cc(OC)ccc5c43)C2)cc1	-1.6
CNS(=O)(=O)c1cccc(C(=O)OCC(=O)c2ccc3c(c2)OCCO3)c1	25.0
O=C(Nc1ccc2c(c1)OCCO2)c1ccc2ccccc2n1	-41.9
COc1ccc(S(=O)(=O)N(C)C[C@H]2Oc3ccc(NC(=O)Nc4ccc(C(F)(F)F)cc4)cc3C(=O)N([C@H](C)CO)C[C@H]2C)cc1	65.8*[25 µM]
CCS(=O)(=O)Nc1ccc2c(c1)C(=O)N(C)[C@@H]1CC[C@H](CC(=O)N3CCN(C)CC3)O[C@@H]1CO2	-10.1[25 µM]
CC(C)C#Cc1ccc([C@@H]2[C@@H](CO)N3C(=O)CN(C(=O)Cc4ccccc4)C[C@H]23)cc1	7.0[25 µM]
CN(C)C(=O)C[C@H]1C[C@H]2c3cc(NC(=O)c4cccnc4)ccc3O[C@H]2[C@H](CO)O1	0.6[25 µM]
C[C@@H]1CN([C@H](C)CO)C(=O)c2c(c3ccccc3n2C)-c2ccccc2CO[C@H]1CN(C)C(=O)Nc1cccc(Cl)c1Cl	54.1*[25 µM]
